Screening results as filed in PubChem.
Only some compounds are listed: those with a hit (about 6.9% of all), similar ones and a draw of the others.
ASM inhibitor = blocks human secretory acid sphingomyelinase; hit rate 0.006% among 340,000; AID 504937; P17405; Potency, µM (top dose mostly 57.5 µM), most hits filed as inhibitors; placental ASM, HMU-PC fluorogenic substrate, 60 min
Target sequence (P17405 47-631 limits assumed): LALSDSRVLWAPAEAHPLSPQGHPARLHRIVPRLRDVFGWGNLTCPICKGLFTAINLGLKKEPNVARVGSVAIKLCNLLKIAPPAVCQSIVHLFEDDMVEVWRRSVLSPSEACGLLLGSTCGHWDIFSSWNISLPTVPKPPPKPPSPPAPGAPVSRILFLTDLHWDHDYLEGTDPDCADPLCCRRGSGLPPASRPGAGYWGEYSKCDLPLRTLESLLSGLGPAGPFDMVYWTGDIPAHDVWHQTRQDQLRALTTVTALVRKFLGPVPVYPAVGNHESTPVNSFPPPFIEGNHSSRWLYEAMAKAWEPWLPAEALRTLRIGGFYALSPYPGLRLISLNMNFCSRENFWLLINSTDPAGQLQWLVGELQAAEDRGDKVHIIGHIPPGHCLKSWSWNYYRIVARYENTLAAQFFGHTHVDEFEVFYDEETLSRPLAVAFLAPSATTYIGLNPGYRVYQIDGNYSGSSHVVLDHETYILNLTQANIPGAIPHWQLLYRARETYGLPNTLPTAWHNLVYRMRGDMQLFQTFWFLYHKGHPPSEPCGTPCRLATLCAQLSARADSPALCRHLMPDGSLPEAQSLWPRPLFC
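HMU-PC0 cleavage (9 uM final) by human placental ASM, 60 min at 37 °C following 10 min compound exposure at RT; stopped at pH 10, fluorescence Ex 386/Em 447 nm.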
SW480 rereplic = DNA re-replication induction in SW480 cells; SW480 DNA re-replication, Hoechst DNA content imaging, 48 h; Potency, µM (highest dose often 46.1 µM), most hits filed as activators; hit rate 1.8% among 340,000; AID 624297; further: nearly all actives have a fitted effect of over 55% in size
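Image-based DNA-content assay: after two days of treatment, nuclei were labelled with the DNA dye Hoechst and imaged, and hits were compounds raising the count of nuclei showing high fluorescence intensity.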
MCF10A rereplic = induces DNA re-replication in MCF 10a normal breast cells. MCF 10A DNA re-replication, Hoechst nuclear intensity, 48 h. Potency, µM (highest dose often 46.1 µM), most hits filed as activators. hit rate 2.9% among 350,000; further: nearly all actives have a fitted effect of over 50% in size
Giardia kill = kills Giardia lamblia. Giardia lamblia trophozoite viability. activity change, % at 7.66 µM, hits read low. hit rate 0.15% among 340,000. AID 540267; in the data active means activity change below about -80%; inconclusive means between about -30% and that limit;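 further: parasites exposed to compound for two days anaerobically before the ATP read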
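Giardia lamblia trophozoites (100 cells/well) were incubated with compounds for 48 h at 37 deg C under anaerobic conditions. Viability was read as ATP content by one-step luminescence after 15-30 min at room temperature.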
KB-V1 cytotox = KB-V1 MDR subline cytotoxicity; KB-V1 MDR cells viability, CellTiter-Glo, 72 h; AID 1347076; Potency, µM (highest dose often 46.1 µM), actives largely listed as cytotoxic; hit rate 3.4% among 400,000; further: nearly all actives have a fitted effect of over 60% in size
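Following 72 h at 37 degrees C with compound, KB-V1 cell viability was read by CellTiter-Glo luminescence, medium being phenol-red-free DMEM plus 10% FBS; concentration-response parameters came from normalized, curve-fitted qHTS data.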
KB-3-1 tox = KB-3-1 parental cell cytotoxicity; AID 1347075; hit rate 1.4% among 400,000; Potency, µM (highest dose often 46.1 µM), hits mostly cytotoxic; KB-3-1 viability, CellTiter-Glo ATP luminescence, 72 h; further: nearly all actives have a fitted effect of over 60% in size
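Cytotoxicity in the drug-sensitive parental line KB-3-1 was scored as loss of CellTiter-Glo luminescence following 72 h incubation with compound. Values come from curve fitting of normalized concentration-response data.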
A number is an active result; . = inactive; ? = inconclusive; / = not tested or not shown; ! = not active in a repeat; [ ] = dose if it differs, or a comment. Unless noted, the call rests on the fitted dose curve; in most records, active means well fitted curve in the direction sought with a large enough effect; inconclusive means small, poorly fitted or top-dose-only effect, or another doubt; inactive means no such curve, though single readings can be large; an effect the other way counts as inactive or inconclusive.

SMILES | ASM inhibitor | SW480 rereplic | MCF10A rereplic | Giardia kill | KB-V1 cytotox | KB-3-1 tox
Cc1cccc(C2CC(=O)Nc3cc4c(cc32)OCO4)c1 (configuration not stated) | / | / | / | / | . | ?
Cc1cc(Nc2nc(Cl)c(Cl)cc2Cl)n(-c2ccccc2)n1 | . | . | ? | . | ? | 12µM
O=C(Nc1cccc(C(=O)Nc2ccc(S(=O)(=O)O)c3cc(S(=O)(=O)O)cc(S(=O)(=O)O)c23)c1)Nc1cccc(C(=O)Nc2ccc(S(=O)(=O)O)c3cc(S(=O)(=O)O)cc(S(=O)(=O)O)c23)c1 | / | / | / | / | ? | .
Cc1[nH]c(-c2ccc(F)cc2)cc1C(=O)N1CCN(c2cccc(Cl)c2)CC1 | . | ? | 9.2µM | . | ? | .
COc1ccc(NC(=S)Nc2ccccc2)c(OC)c1 | . | . | . | . | . | .
COc1cccc(C2CC(c3cccc(NS(C)(=O)=O)c3)=NN2C(=O)c2ccccc2)c1OC (configuration not stated) | . | ? | . | . | 13µM | .
O=C(NCc1ccc(Cl)cc1Cl)C1CCN(S(=O)(=O)c2ccc3c(c2)OCCCO3)CC1 | . | . | . | . | 3.26µM | ?
O=C(CNC(=O)c1ccccc1Cl)c1ccccc1 | . | . | . | ? | . | .
FC(F)(F)c1nc(N2CCCC2)ncc1-c1nnnn1-c1ccccc1 | . | . | . | . | 2.9µM | ?
Oc1c(C(Nc2ccccn2)c2cccnc2)cc(Cl)c2cccnc12 (configuration not stated) | . | 6.5µM | 23µM | . | . | ?
CCCC1S/C(=N/N=C/c2ccc(OC)cc2)N(Cc2ccccc2)C1=O (configuration not stated) | . | .[9.22 µM] | ? | . | . | .
CCCCN(CC)CCCNC(=O)Nc1sc2nc3n(c(=O)c2c1C)CCC(C)CC3 (configuration not stated) | / | / | / | / | . | .
CCCCC(=O)N(C)c1c(CC)nc2c(OCC(=O)C(C)(C)C)cccn12 | / | / | / | / | . | .
CC1=CC(=O)c2ccccc2C1=O | . | . | . | . | . | .
COc1ccc2c(c1)C(=O)C(=O)N2CC1COc2ccccc2O1 (configuration not stated) | . | ? | ? | . | ? | 15µM
O=C(O)C1CCCC1 | / | / | / | / | . | ?
Cc1cccc(OCCNc2cc(N3CCOCC3)ccc2[N+](=O)[O-])c1 | . | . | . | . | . | .
COc1ccc(-n2c(=O)c3c(c4cc(OC)ccc4n3C)n(Cc3ccc(F)cc3Cl)c2=O)cc1 | / | / | / | / | . | .
COc1ccc(-c2ccc(C(=O)Nc3cc(OC)c(OC)c(OC)c3)c3occc23)c(C)c1 | / | / | / | / | 6.51µM | ?
CCN(CC)S(=O)(=O)c1ccc2c(c1)N(CC(=O)N1CCN(c3cc(Cl)ccc3C)CC1)C(=O)CO2 | / | / | / | / | . | .
CCS(=O)(=O)N1CC(=O)N(c2ccc(Cl)cc2C)C(C)(C(=O)NC2CCCCC2)C1 (configuration not stated) | / | / | / | / | . | .
Cc1ccccc1NC(=O)CSc1ccc(-c2ccco2)nn1 | . | . | . | . | . | .
CCCCNC(=O)c1ccc(-c2nc(CN3CCc4ccccc43)c(C)o2)cc1 | / | / | / | / | 5.17µM | ?
Cc1ccc(NC(=O)c2cc(N3C(=O)CCC3=O)ccc2N2CCOCC2)cc1 | . | . | . | . | . | .
COc1cccc(NC(=O)CSc2nc3scc(C)c3c(=O)[nH]2)c1 | . | . | ? | . | . | .
SMILES | ASM inhibitor | SW480 rereplic | MCF10A rereplic | Giardia kill | KB-V1 cytotox | KB-3-1 tox
Cc1cc(C(C)(C)C)cc(C)c1C[n+]1ccc2ccccc2c1 | . | . | ? | . | . | 1.6µM
COc1ccc(Cl)cc1NC(=O)CSc1nc(=O)[nH]c2c1CCC2 | / | / | / | . | / | /
Cc1occc1C(=O)NC(C)CCc1ccccc1 (configuration not stated) | . | . | 20.6µM | . | . | .
C[N+]12CCCC[C@@H]1CCC(=C(c1cccs1)c1cccs1)C2 (some centres not stated) | / | . | . | / | / | /
CCn1c(=NC(=O)c2ccc(S(=O)(=O)N3CCCC3)cc2)sc2cc(Br)ccc21 | / | / | / | / | . | .
COC(=O)C1=C[C@@H](C(=O)OC)C2C3=C(C(=O)[C@@]2(CC(C)C)NC(=O)c2ccccc2)[C@H](C)n2c(=O)n(C)c(=O)n2[C@@H]3C1 (some centres not stated) | / | / | / | . | / | /
Nc1nc2cc3ccccc3cc2[nH]c1=O | . | . | . | . | 3.66µM | 6.51µM
Cc1nc2ccccc2n1CC(O)COc1ccc(Br)cc1 (configuration not stated) | . | . | . | . | 13µM | ?
CCN(CCNC(=O)C1CCN(Cc2nc(-c3ccc(Cl)cc3)oc2C)CC1)c1ccccc1 | . | ? | ? | . | 7.3µM | .
COc1cccc(CN(Cc2ccco2)c2cnc(S(C)(=O)=O)nc2C(=O)Nc2cccc(Cl)c2C)c1 | / | / | / | / | . | .
C1CC1Cc1noc(CN2CCN(C3C4CC5CC(C4)CC3C5)CC2)n1 (configuration not stated) | . | . | 2.9µM | . | . | .
Cc1ccc(S(=O)(=O)N2CCC(C(=O)N3CCC[C@H]3C(=O)NCc3ccccc3)CC2)cc1 | . | . | . | . | ? | .
CCOc1ccccc1C1CC(=O)Nc2cc(C)c(C)cc21 (configuration not stated) | . | 18.4µM | ? | . | 8.2µM | ?
COC(=O)c1c(NC(=O)CC2Nc3ccccc3NC2=O)sc(C)c1C (configuration not stated) | . | . | 10µM | . | ? | .
Clc1ccc(-c2noc(CSc3nnc(-c4ccncc4)n3-c3ccccc3)n2)cc1 | . | ? | ? | . | 2.6µM | .
CC(C)(CO)NCC(O)COc1ccc2c(c1)CCC2 (configuration not stated) | . | . | . | . | . | .
O=C(NCc1cccnc1)C1c2ccccc2C(=O)N1C1CCCCCC1 (configuration not stated) | . | . | . | . | 18µM | .
CC(C)Cn1nc(C(=O)Nc2cccc(S(=O)(=O)N3CCCC3)c2)c2ccccc2c1=O | . | . | . | . | 4.6µM | .
Cc1ccc(C)c(OCc2cc(C(=O)N3CCOCC3)no2)c1 | . | . | 18.4µM | . | . | .
Cc1ccc2nc(SCC(=O)Nc3cccnc3Cl)[nH]c2c1 | . | . | ? | . | / | /
COc1ccc(Br)cc1CNC(=O)Cn1ncn2nc(-c3cccs3)cc2c1=O | / | / | / | / | . | .
CC(C)(C)n1cnc2cc(NCc3cccs3)ccc21 | . | . | . | . | ? | .
COc1cccc(NC(=O)N2CCC(C(=O)Nc3ccc(C)cc3C)CC2)c1 | . | . | . | ? | 15µM | .
O=c1n(Cc2ccccc2)nc2n1-c1cc(Cl)ccc1OC2 | / | / | / | / | . | .
Cc1ccc(CC(=O)Nc2ccc(Cl)cn2)cc1 | . | . | . | . | . | .
Cc1nc(Sc2ccc(Cl)cc2)c(C#N)c(C)c1[N+](=O)[O-] | . | ? | 18.4µM | . | ? | .
CC1(C)CCC[C@]2(C)[C@H]3Cc4cc(O)ccc4O[C@]3(C)CC[C@@H]12 | . | . | 11.6µM | . | . | .
CN(C)/C=C/C(=O)c1ccc(Cl)cc1 | . | . | 18µM | . | . | .
OCCN1CCN(c2ncnc3ccc(Br)cc23)CC1 | . | . | ? | . | ? | .
